# Test results reported in the supplement of paper PMC6992640.
# ± gives the standard deviation of the averaged measurements.
# Experiments:
# Assay in all cases: cell viability (% of vehicle); higher = less cytotoxic
# Conditions in all cases: 10 µM; 72 h
# HCI01 = system: HCI01 (cells of a triple-negative basal-like breast cancer xenograft)
# HCI03 = system: HCI03 (cells of an ER-positive luminal breast cancer xenograft)
# HCI09 = system: HCI09 (cells of a triple-negative luminal androgen receptor type breast cancer xenograft)
# HCI11 = system: HCI11 (cells of an ER-positive luminal breast cancer xenograft)
# HCI13 = system: HCI13 (cells of an ER-positive luminal breast cancer xenograft)
# HCI16 = system: HCI16 (cells of a triple-negative basal-like breast cancer xenograft)
# UCD52 = system: UCD52 (cells of a triple-negative basal-like breast cancer xenograft)
# WHIM2 = system: WHIM2 (cells of a triple-negative basal-like breast cancer xenograft)
# WHIM30 = system: WHIM30 (cells of a triple-negative basal-like breast cancer xenograft)
# 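Note: PDX cells carrying CMV promoter-driven luciferase, viability read as total photon flux per second by IVIS imaging following D-luciferin, vehicle control 0.1% DMSO.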
SMILES,cell viability (HCI01),cell viability (HCI03),cell viability (HCI09),cell viability (HCI11),cell viability (HCI13),cell viability (HCI16),cell viability (UCD52),cell viability (WHIM2),cell viability (WHIM30)
CCCNC1CCc2nc(N)sc2C1.Cl.Cl.O (stereo unspecified) [Pramipexole 2HCl Monohydrate],126 ± 3.4,131,107.2 ± 0.44,110,97.4 ± 1.9,138,103 ± 16,94.3 ± 11,103 ± 4.9
CC1CNCCCN1S(=O)(=O)c1cccc2cncc(F)c12.Cl.O.O (stereo unspecified),100 ± 12,140,96.3 ± 9,70.9,82.6 ± 8.8,58.7,84.8 ± 4.2,92.75 ± 0.41,82 ± 2
CN1CCCC1c1cccnc1.O=C(O)C(O)C(O)C(=O)O.O=C(O)C(O)C(O)C(=O)O (stereo unspecified) [Nicotine Difartrate],115 ± 7.3,107,126 ± 40,114,99.2 ± 3.9,98.7,100 ± 12,99.6 ± 9.8,121 ± 2.7
COc1ccc2[n-]c(S(=O)Cc3ncc(C)c(OC)c3C)nc2c1.COc1ccc2[n-]c(S(=O)Cc3ncc(C)c(OC)c3C)nc2c1.[Mg+2] (stereo unspecified) [Esomeprazole Magnesium],77 ± 60,143,84.6 ± 31,92.6,165 ± 18,112,99.55 ± 0.87,94.2 ± 9.3,181 ± 29
CC(=O)SC1CC2=CC(=O)CCC2(C)C2CCC3(C)C(CCC34CCC(=O)O4)C12 (stereo unspecified) [Spironolactone],109 ± 2.6,114,73.8 ± 9.1,110,75.9 ± 6.1,64.2,79.7 ± 14,88.8 ± 8.7,113 ± 10
NNC(=O)c1ccncc1.Nc1ccc(C(=O)O)c(O)c1 [Pasiniazid],94.9 ± 11,111,127 ± 61,122,182 ± 9.2,83.7,95.1 ± 3.1,80.5 ± 33,133 ± 5.1
OCC1OC(OC2(CCl)OC(CCl)C(O)C2O)C(O)C(O)C1Cl (stereo unspecified) [Sucralose],112 ± 2.4,128,91.4 ± 5.3,89.1,70 ± 4.5,140,70.9 ± 6.8,124 ± 30,110 ± 7.1
CC1=C(CC(=O)O)c2cc(F)ccc2C1=Cc1ccc(S(C)=O)cc1 (stereo unspecified) [Sulindac],92.1 ± 23,89.2,81.5 ± 4.2,76.2,108 ± 0.55,119,97.3 ± 3.1,88.7 ± 6.6,104 ± 13
COCC1=C(C(=O)OC(C)OC(=O)OC(C)C)N2C(=O)[C@@H](NC(=O)/C(=N\OC)c3csc(N)n3)[C@H]2SC1 (stereo partly specified) [Cefpodoxime Proxetil],106 ± 3.7,176,102 ± 11,103,109 ± 18,133,99.2 ± 12,106 ± 3.2,105 ± 12
CC/C(=C(\c1ccccc1)c1ccc(OCCN(C)C)cc1)c1ccccc1 [Tamoxifen],39.1 ± 8.5,139,58.5 ± 44,120,82.5 ± 42,88.8,74.5 ± 15,70.4 ± 0.76,123 ± 9.1
CC(=O)Oc1cc2c(s1)CCN(C(C(=O)C1CC1)c1ccccc1F)C2.Cl (stereo unspecified) [Prasugrel hydrochloride],140 ± 12,137,109 ± 14,120,74.2 ± 5.5,149,110 ± 20,110.1 ± 0.98,133 ± 10
Cn1nnc2c(C(N)=O)ncn2c1=O [Temozolomide],136 ± 12,125,105 ± 15,111,122 ± 17,136,97.8 ± 28,117 ± 5.3,107 ± 16
NCC1OC(OC2C(CO)OC(OC3C(O)C(N)CC(N)C3OC3OC(CO)C(O)C(O)C3N)C2O)C(N)C(O)C1O.O=S(=O)(O)O (stereo unspecified) [Paromomycin Sulfate],125 ± 32,133,88.3 ± 10,95,86.8 ± 14,129,91.82 ± 0.62,131 ± 48,111 ± 8
Nc1ccn(C2CCC(CO)O2)c(=O)n1 (stereo unspecified) [Zalcitabine],90.1 ± 3.1,124,102 ± 5.5,93.5,91.99 ± 0.76,128,104 ± 10,85.08 ± 0.32,176 ± 35
CCc1nc(N)nc(N)c1-c1ccc(Cl)cc1 [Pyrimethamine],111 ± 6.4,129,81.6 ± 8.9,121,105 ± 12,109,75.2 ± 2.4,119 ± 4.7,104 ± 1.9
CCNC1CC(N)C(OC2OC(CN)=CCC2N)C(O)C1OC1OCC(C)(O)C(NC)C1O.CCNC1CC(N)C(OC2OC(CN)=CCC2N)C(O)C1OC1OCC(C)(O)C(NC)C1O.O=S(=O)(O)O.O=S(=O)(O)O.O=S(=O)(O)O.O=S(=O)(O)O.O=S(=O)(O)O (stereo unspecified) [Netilmicin Sulfate],99.3 ± 34,125,125 ± 46,111,98.3 ± 2.5,138,120 ± 18,115.7 ± 1.1,138 ± 28
O=C(O)c1ccccc1O [Salicylic acid],106 ± 7.3,114,138 ± 62,116,99.1 ± 7,98.3,120 ± 16,95.1 ± 13,118 ± 23
CCOC(=O)C1=C(C)NC(C)=C(C(=O)OC)C1c1cccc([N+](=O)[O-])c1 (stereo unspecified) [Nitrendipine],111 ± 10,123,93.6 ± 17,112,104 ± 0.32,90.2,80.15 ± 0.7,95.6 ± 22,97.2 ± 5.3
Cc1ccc(-c2ncc(Cl)cc2-c2ccc(S(C)(=O)=O)cc2)cn1 [Etoricoxib],107 ± 4.3,118,85.1 ± 16,79.9,96.7 ± 2.1,141,77.3 ± 3.4,143 ± 16,116 ± 13
